Screening data: PubChem, The Scripps Research Institute Molecular Screening Center
The list is not random: actives were taken first. Their share in the collection is about 4.1%.
ssDAF-12 act: S. stercoralis DAF-12 activation, primary screen. HEK293 ssDAF-12/GRIP1 lit1-tk-luc reporter, luminescence; % of 3 µM dafachronic acid response. 1% of 370,000 active. AID 652126. activation, % at 6.8 µM;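 active = activation above the mean over all tested compounds plus 3 SD, cut at about 0.9% in these data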;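 also: 0% = DMSO-only wells and 100% = 3 µM delta7-dafachronic acid wells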
DAX1 inh-1: inhibitors of DAX1 repression of SF-1 activated StAR promoter. HEK293T StAR-luciferase reporter, SF-1/DAX-1 repression relief. 1.1% of 370,000 active. AID 652010. inhibition, % at 6.8 µM;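 active = inhibition above the mean over all tested compounds plus 3 SD, cut at about 3.6% in these data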;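 also: 0% = DAX-1 cells with DMSO and 100% = cells lacking DAX-1 with DMSO; higher inhibition means more luminescence from relief of DAX-1 repression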
hgDAF12 agonist: agonists of H. glycines DAF-12 nuclear receptor | HEK293 GAL4-hgDAF12 UAS-luciferase reporter, agonist luminescence; normalized to butyrate control | activation, % at 6.8 µM | 1.8% of 370,000 active | AID 687014;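 active = activation above a cutoff set at the mean of all screened compounds plus 3 SD, cut at about 10% in these data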;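 also: 0% = DMSO wells and 100% = sodium butyrate wells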
DAX1 inh-2: NR0B1 (DAX1) inhibition; P51843; HEK293 Gal4-DAX1 luciferase reporter, luminescence; inhibition, % at 6.75 µM; 0.99% of 340,000 active; AID 504766;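 active = inhibition above the mean over all tested compounds plus 3 SD, cut at about 4.2% in these data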;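 also: 0% = DAX1-transfected cells with DMSO and 100% = empty-vector control cells with DMSO; inhibition shows as a rise in luminescence from relieved DAX1 repression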
Target sequence (P51843 207-470 limits assumed): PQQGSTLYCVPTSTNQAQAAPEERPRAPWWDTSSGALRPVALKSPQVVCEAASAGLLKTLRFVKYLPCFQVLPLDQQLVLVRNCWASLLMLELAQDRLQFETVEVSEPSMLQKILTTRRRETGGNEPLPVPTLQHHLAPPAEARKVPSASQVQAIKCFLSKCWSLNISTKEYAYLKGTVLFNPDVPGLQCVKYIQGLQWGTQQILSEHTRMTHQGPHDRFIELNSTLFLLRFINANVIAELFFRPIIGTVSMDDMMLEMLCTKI
hcDAF12 agonist: H. contortus DAF-12 activation, primary screen; activation, % at 6.8 µM; HEK293 hcDAF-12 lit1-tk-luc reporter, luminescence; 0% DMSO, 100% Δ7-dafachronic acid; AID 652067; 1.4% of 370,000 active;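 active = activation above the mean of all tested compounds plus 3 SD, cut at about 5.5% in these data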;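 also: 100% = response to 3 µM Δ7-dafachronic acid high control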
DAX1 conf: confirmation of human DAX1 (NR0B1) inhibitors; shares compounds with DAX1 inh-1; HEK293T StAR-promoter luciferase reporter, SF-1/DAX-1 repression; inhibition, % at 6.8 µM; 87% of 2,400 active; AID 652134;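 active = inhibition above the average of every tested compound plus 3 SD, cut at about 3.8% in these data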;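 also: 0% = DAX-1 cells with DMSO and 100% = no DAX-1 control cells with DMSO; active compounds raise luminescence by relieving repression of the StAR reporter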
Target sequence (P51843 whole entry, looked up): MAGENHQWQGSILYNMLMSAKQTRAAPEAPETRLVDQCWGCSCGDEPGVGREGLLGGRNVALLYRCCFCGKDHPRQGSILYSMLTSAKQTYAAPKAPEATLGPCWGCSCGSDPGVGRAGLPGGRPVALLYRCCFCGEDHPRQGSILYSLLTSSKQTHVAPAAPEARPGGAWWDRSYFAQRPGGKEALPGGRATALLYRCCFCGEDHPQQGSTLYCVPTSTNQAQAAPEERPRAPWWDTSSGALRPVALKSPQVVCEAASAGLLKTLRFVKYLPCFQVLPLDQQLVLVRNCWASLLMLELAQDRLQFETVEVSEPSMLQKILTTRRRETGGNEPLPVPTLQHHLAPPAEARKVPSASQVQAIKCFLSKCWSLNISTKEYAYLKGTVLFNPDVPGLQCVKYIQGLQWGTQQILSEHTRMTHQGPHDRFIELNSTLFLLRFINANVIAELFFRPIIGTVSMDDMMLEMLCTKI
SF1 AF2mut Luc: nonselective inhibitor or artifact in SF-1 mutant DAX1 counter-screen; HEK293 StAR-luciferase, SF-1 AF2 mutant, luminescence; shares compounds with DAX1 inh-1; inhibition, % at 6.8 µM; 78% of 2,400 active;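 active = inhibition above the mean of all tested compounds plus 3 SD, cut at about 3% in these data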;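 also: 0% = DAX-1 transfected cells with DMSO and 100% = cells without DAX-1 with DMSO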
* = called active by the depositor; / = no result shown.

SMILES | ssDAF-12 act | DAX1 inh-1 | hgDAF12 agonist | DAX1 inh-2 | hcDAF12 agonist | DAX1 conf | SF1 AF2mut Luc
Cc1ccc2cc3cc(C(=O)NC4CCCCC4)oc3nc2c1 | -0.9 | 5.5* | 1.1 | 0.0 | -0.9 | 0.9 | 0.3
O=c1[nH]c(COc2ccc(Cl)cc2Cl)nc2ccccc12 | -0.4 | 5.2* | 7.2 | 0.5 | -0.3 | 13.3* | 6.8*
Cc1ccc(-n2ncc3c(N4CCCC(C)C4)ncnc32)c(C)c1 (stereo unspecified) | -0.1 | 4.8* | 10.8* | 1.8 | 2.0 | 7.2* | 5.5*
c1ccc(Cn2cc(CCOCc3ccccn3)c3ccccc32)cc1 | 0.9* | 4.9* | 8.7 | / | 2.3 | 2.4 | 1.6
O=C(Nc1nc2c(s1)CN(Cc1ccccc1)CC2)c1cccc(S(=O)(=O)N2CCc3ccccc32)c1 | -1.2 | -0.2 | 0.2 | -1.0 | -0.2 | / | /
Cc1occc1C(=O)NC1CCCCCC1 | -0.5 | 1.0 | 1.7 | -0.2 | 0.8 | / | /
COc1cccc(OCc2cc(C(=O)N(C)Cc3nccn3C)no2)c1 | 0.1 | 5.4* | 7.8 | 0.9 | 0.1 | 6.8* | 4.6*
C[C@H](CO)N1C[C@H](C)[C@@H](CN(C)C(=O)c2ccccn2)Oc2cc(Br)ccc2S1(=O)=O | -1.6 | -0.1 | 0.1 | 0.2 | -2.7 | / | /
CCC1CCc2sc(C(=O)NCC3CCCO3)cc2C1 (stereo unspecified) | -0.2 | 10.0* | 11.1* | 3.3 | 0.7 | 7.3* | 3.5*
CC(=O)c1cc(F)ccc1OCC(=O)Nc1ccc2c(c1)OCO2 | 1.0* | 10.8* | 10.7* | 1.4 | 4.1 | 12.0* | 6.3*
Cc1noc(C)c1C(=O)N1CCC1(C)C(=O)NS(=O)(=O)Cc1cccc(Cl)c1 (stereo unspecified) | -0.9 | 0.5 | 2.9 | / | -0.1 | / | /
O=C(NNS(=O)(=O)c1ccccc1[N+](=O)[O-])c1cccc(Br)c1 | -1.2 | -0.3 | 0.8 | 1.5 | 0.3 | / | /
CSc1nc(N)nc(N(C)C)n1 | -2.6 | 0.1 | -0.1 | 0.7 | 1.3 | / | /
O=C(O)c1cccc2c1C(=O)N(c1ccccc1)C2 | -1.4 | 0.2 | -0.4 | 0.2 | 0.4 | / | /
COc1cc(/C=N/N=C(N)N)ccc1OCc1ccc(Cl)cc1 | -0.4 | -0.3 | 5.4 | -1.9 | 1.4 | / | /
COC(=O)C[C@H]1CC[C@H]2[C@H](COc3ccc(NC(=O)Cc4cccs4)cc3C(=O)N2C)O1 | -0.5 | 1.2 | -0.8 | / | -1.8 | / | /
N/C(=N\OC(=O)c1ccccc1)c1ccn[nH]1 | 0.7 | 11.7* | 9.9 | 0.6 | 4.5 | 8.2* | 4.9*
CCC1CCc2sc(C(=O)NNC(=S)NCC3CCCO3)cc2C1 (stereo unspecified) | -0.9 | -0.2 | 2.8 | 0.7 | -0.7 | / | /
O=C(NOCc1ccccc1)c1ccc(Cl)cc1 | 0.8 | 8.6* | 6.3 | 0.4 | 2.0 | 10.9* | 6.2*
Cc1cc(C)n(-c2ccc(C(=O)Nc3ccccn3)cc2)n1 | -0.1 | 4.7* | 12.3* | -0.1 | 4.5 | 11.1* | 5.4*
Cc1occc1C(=O)N/N=C/c1ccc[nH]1 | 0.0 | 5.2* | 10.8* | 2.2 | 2.5 | 2.5 | 0.9
O=C(Nc1c(C(=O)N2CCC(N3CCCCC3)CC2)oc2ccccc12)c1ccc(F)cc1 | -1.4 | 8.1* | 0.2 | 0.5 | -2.0 | 7.6* | 2.8
Cn1nc(-c2ccc(S(N)(=O)=O)s2)cc1C(F)(F)F | -1.8 | 0.0 | 2.0 | 1.1 | -0.1 | / | /
Nc1ccc(-c2nc3cc(N)ccc3s2)cc1 | 1.0* | 4.8* | 20.9* | 0.1 | 6.5* | 11.0* | 4.2*
CCOc1ccc(NC(=O)CN(C)C(=O)c2cc(S(=O)(=O)N3CCCCC3)ccc2Cl)cc1OCC | -0.7 | 2.1 | 3.7 | 0.0 | -0.3 | / | /
SMILES | ssDAF-12 act | DAX1 inh-1 | hgDAF12 agonist | DAX1 inh-2 | hcDAF12 agonist | DAX1 conf | SF1 AF2mut Luc
Nc1[nH]c(C(=O)c2ccccc2)c(-c2cc(F)ccc2Br)c1C(=O)NCCc1c[nH]c2ccccc12 | -0.6 | 0.0 | 1.6 | / | -1.4 | / | /
O=C(OCC(=O)N1CCN(c2ccccc2)CC1)c1ccccc1OC(F)F | -0.9 | 5.0* | 0.1 | -0.4 | -0.5 | -1.9 | -0.8
Cc1cc(C(=O)NCc2cccs2)no1 | -1.6 | 0.1 | 2.5 | 0.6 | -0.1 | / | /
O=C(CN1CCOc2ccccc21)NC1CCN(Cc2ccccc2)CC1 | 0.4 | -0.6 | -1.6 | 0.6 | 0.4 | / | /
C[C@H]1COc2cccc(N(C)CCO)c2S(=O)(=O)N1 | -0.9 | 1.2 | 2.4 | / | -0.7 | / | /
O=C(Nc1cccc(C(=O)O)c1)Nc1ccc2c(c1)OCO2 | -0.8 | 6.8* | 4.0 | -5.3 | 4.5 | 6.3* | 5.5*
COc1ccc2nc(SCC(=O)/C(C#N)=C(\C)N)[nH]c2c1 | 0.0 | 4.8* | 9.2 | 1.0 | 5.8* | 13.8* | 8.8*
CSc1nnc(NC(=O)c2ccc3c(c2)OCO3)s1 | 0.2 | 13.1* | 10.6* | -0.8 | 6.0* | 3.5 | -1.5
COC(=O)[C@H](CC(C)C)N(CCCc1cn(Cc2ccc(C)cc2)nn1)S(=O)(=O)c1ccccc1Br | -1.3 | -2.6 | 0.0 | / | -4.5 | / | /
CCN(CC)c1ccc(C(=O)NNC(=O)c2cccn2C)cc1 | 0.6 | 5.1* | 10.7* | 4.7* | 2.0 | 6.1* | 5.5*
Cc1ccsc1C(=O)OCC(=O)c1cc(C)n(C)c1C | -0.1 | 4.8* | 3.5 | -2.5 | 4.7 | 6.0* | -1.4
COc1cc(-c2cnc3c(NC=O)cc(-c4ccc(C)cc4)cn23)cc(OC)c1OC | -0.5 | 11.0* | -2.6 | / | -2.4 | 21.4* | -6.8
Cc1nn(CC(=O)Nc2cccc(Cl)c2)c(=O)c2cc(-c3ccccc3)nn12 | -1.2 | -0.2 | 1.5 | 1.1 | -0.1 | / | /
Brc1ccccc1-c1nc2c3ccccc3ncn2n1 | -0.1 | 4.6* | 10.9* | 1.8 | 6.0* | 9.0* | 6.4*
COc1ccc(NC(=O)c2ccccc2NC(=O)C2CC=CCC2C(=O)O)cc1 (stereo unspecified) | 0.0 | 5.6* | 11.7* | 2.2 | 3.2 | 4.0* | 3.4*
Nc1cc(OCc2ccccc2)ccc1OCc1ccccc1 | -0.1 | 4.7* | 4.3 | 2.5 | 1.1 | 3.6* | 4.5*
Cn1cccc1C(=O)NCC1COc2ccccc2O1 (stereo unspecified) | -0.7 | 4.7* | 7.1 | 1.6 | 3.1 | 5.1* | 1.6
O=C(NN=Cc1ccccc1Cl)c1ccccc1 | 0.3 | 5.2* | 12.4* | 4.1 | 2.0 | 13.5* | 6.9*
Cc1nn(-c2ccccc2)c2sc(C(=O)NCc3ccc4c(c3)OCO4)cc12 | -1.9 | -0.7 | 5.7 | / | -2.3 | / | /
COC(=O)c1ccc(NC(=O)COc2coc(CN3CCc4ccccc43)cc2=O)cc1 | -0.1 | -0.4 | 1.2 | 1.0 | -0.8 | / | /
Cc1ccc(-c2cc(C(=O)N3CCCC3)no2)cc1 | -0.6 | 4.9* | 6.1 | -2.9 | 4.3 | 8.6* | 0.5
